What was measured:
Assay in all cases: DAPPL (digital affinity profiling via proximity ligation, sequencing); 10 mM Tris-HCl pH 7.5, 50 mM NaCl, 1 mM DTT, 4% glycerol, room temperature, 30 min; GST-TFs on glutathione beads, 16-mer random dsDNA library, 0.1% formaldehyde crosslink after washing; high values mean tight binding
Conditions in all cases: protein: recombinant; tags: N-terminal GST; dsDNA, one strand shown
[1] = molecular target: T1, FEV (Homo sapiens, UniProt Q99581 1-238)
T1 sequence: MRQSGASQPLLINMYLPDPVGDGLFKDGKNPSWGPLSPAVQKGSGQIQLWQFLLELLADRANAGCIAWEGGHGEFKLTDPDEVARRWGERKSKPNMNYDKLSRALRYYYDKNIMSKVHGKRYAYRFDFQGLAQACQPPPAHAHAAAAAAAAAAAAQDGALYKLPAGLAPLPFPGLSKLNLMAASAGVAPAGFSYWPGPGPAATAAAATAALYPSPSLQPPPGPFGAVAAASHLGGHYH
How it was run: (§1)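 Binding signal is given per hexamer as its read frequency for a factor divided by its frequency in the tag-only sample. GST-fused human transcription factors were expressed in yeast, captured on glutathione beads, barcoded with DNA and pooled with that sample, then incubated with 200 nmole of a 16-mer random double-stranded DNA library in Tris/NaCl/DTT/glycerol buffer for 30 min at room temperature. The pools were then washed, crosslinked, proximity-ligated, amplified by PCR and sequenced on an Illumina NextSeq500.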

[2] = molecular target: ETV5 (Homo sapiens, UniProt P41161 1-510)
How it was run: as §1

[3] = molecular target: T2, SPIC (Homo sapiens, UniProt Q8N5J4 1-248)
T2 sequence: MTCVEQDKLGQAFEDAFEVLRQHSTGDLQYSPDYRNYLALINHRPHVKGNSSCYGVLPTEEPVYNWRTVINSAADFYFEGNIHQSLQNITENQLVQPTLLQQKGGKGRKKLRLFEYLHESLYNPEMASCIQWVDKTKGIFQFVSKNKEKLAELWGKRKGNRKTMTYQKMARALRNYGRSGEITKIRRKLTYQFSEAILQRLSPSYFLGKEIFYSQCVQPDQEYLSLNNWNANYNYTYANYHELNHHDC
How it was run: as §1

[4] = molecular target: ELF4 (Homo sapiens, UniProt Q99607 1-663)
How it was run: as §1

[5] = molecular target: T3, ELK4 (Homo sapiens, UniProt P28324-2 1-405)
T3 sequence: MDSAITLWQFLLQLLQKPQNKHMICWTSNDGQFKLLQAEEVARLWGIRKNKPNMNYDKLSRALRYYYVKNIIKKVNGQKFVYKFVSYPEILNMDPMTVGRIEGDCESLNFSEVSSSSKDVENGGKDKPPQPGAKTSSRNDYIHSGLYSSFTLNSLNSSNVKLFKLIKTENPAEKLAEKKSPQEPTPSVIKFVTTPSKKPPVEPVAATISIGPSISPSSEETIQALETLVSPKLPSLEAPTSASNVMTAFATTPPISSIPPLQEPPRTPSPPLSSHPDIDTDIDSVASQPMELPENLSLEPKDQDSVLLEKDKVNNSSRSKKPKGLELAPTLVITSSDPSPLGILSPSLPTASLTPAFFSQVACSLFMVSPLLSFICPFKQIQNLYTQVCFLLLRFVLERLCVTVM
How it was run: as §1

[6] = molecular target: T4, ETV2 (Homo sapiens, UniProt O00321 1-342)
T4 sequence: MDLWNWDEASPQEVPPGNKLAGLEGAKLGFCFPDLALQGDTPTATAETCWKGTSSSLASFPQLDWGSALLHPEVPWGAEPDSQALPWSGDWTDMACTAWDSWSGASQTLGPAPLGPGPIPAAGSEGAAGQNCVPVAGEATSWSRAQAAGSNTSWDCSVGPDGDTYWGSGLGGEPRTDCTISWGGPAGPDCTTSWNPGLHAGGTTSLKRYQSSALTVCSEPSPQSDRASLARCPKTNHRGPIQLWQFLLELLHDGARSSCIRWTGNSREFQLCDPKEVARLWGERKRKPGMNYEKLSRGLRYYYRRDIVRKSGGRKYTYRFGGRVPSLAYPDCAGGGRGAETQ
How it was run: as §1

[7] = molecular target: T5, ELF3 (Homo sapiens, UniProt P78545 1-371)
T5 sequence: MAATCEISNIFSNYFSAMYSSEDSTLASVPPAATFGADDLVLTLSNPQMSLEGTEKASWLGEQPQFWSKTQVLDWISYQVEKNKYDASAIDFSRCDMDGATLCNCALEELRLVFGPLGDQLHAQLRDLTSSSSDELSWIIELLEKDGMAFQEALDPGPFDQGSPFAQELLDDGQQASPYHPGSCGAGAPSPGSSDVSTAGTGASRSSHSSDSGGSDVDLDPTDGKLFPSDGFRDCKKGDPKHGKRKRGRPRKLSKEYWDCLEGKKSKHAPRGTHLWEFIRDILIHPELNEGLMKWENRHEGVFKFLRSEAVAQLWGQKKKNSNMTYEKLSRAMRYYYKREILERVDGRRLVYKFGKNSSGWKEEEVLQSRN
How it was run: as §1

[8] = molecular target: ETV1 (Homo sapiens, UniProt P50549 1-477)
How it was run: as §1

[9] = molecular target: T6, ERF (Homo sapiens, UniProt P50548 1-548)
T6 sequence: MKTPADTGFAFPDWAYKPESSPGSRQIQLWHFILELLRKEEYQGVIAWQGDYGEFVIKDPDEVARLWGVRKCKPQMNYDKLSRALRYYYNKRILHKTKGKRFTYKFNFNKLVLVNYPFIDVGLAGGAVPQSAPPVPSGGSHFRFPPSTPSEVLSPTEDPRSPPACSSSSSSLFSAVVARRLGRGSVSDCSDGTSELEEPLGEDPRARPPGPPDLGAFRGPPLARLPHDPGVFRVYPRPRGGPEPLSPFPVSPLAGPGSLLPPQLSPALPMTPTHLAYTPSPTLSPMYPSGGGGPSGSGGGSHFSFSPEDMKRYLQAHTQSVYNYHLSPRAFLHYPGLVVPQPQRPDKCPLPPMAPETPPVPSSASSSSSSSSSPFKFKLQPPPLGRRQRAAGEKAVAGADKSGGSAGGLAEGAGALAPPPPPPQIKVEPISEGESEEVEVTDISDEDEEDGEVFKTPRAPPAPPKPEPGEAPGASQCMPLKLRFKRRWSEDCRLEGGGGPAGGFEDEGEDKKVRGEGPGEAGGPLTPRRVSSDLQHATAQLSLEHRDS
How it was run: as §1

[10] = molecular target: T7, ETV3L (Homo sapiens, UniProt Q6ZN32 1-361)
T7 sequence: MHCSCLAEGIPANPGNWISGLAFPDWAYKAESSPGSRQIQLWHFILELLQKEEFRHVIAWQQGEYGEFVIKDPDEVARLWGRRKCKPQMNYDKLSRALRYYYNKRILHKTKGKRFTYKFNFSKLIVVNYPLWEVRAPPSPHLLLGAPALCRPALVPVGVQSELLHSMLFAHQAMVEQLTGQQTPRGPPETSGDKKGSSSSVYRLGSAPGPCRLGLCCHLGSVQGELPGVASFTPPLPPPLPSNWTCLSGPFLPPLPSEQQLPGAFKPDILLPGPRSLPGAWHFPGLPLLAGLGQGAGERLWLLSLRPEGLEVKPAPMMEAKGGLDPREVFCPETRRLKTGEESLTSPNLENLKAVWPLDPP
How it was run: as §1

[11] = molecular target: T8, ETS2 (Homo sapiens, UniProt P15036 1-469)
T8 sequence: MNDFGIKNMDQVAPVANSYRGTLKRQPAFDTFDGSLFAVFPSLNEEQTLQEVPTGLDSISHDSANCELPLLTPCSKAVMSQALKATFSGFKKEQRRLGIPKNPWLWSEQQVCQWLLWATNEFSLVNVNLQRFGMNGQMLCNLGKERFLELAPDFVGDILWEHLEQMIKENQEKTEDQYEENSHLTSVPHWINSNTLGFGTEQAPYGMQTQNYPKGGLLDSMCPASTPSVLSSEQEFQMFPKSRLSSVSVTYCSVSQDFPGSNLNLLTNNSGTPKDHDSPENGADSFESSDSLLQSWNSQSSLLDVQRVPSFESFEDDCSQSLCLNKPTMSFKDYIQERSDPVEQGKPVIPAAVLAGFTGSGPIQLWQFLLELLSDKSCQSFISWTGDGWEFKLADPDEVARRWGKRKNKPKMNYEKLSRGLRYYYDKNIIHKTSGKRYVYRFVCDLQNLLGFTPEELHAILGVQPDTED
How it was run: as §1

[12] = molecular target: T9, SPDEF (Homo sapiens, UniProt O95238 1-335)
T9 sequence: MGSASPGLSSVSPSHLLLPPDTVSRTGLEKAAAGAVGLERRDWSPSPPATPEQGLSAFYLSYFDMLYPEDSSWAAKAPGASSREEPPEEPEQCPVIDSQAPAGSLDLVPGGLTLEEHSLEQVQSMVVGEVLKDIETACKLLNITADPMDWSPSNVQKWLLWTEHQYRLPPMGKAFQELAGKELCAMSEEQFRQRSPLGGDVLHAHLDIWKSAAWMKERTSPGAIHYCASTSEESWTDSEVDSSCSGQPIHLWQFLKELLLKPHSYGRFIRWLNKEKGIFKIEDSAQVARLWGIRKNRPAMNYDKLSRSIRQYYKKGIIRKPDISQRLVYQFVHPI
How it was run: as §1

[13] = molecular target: T10, ETV7 (Homo sapiens, UniProt Q9Y603 1-341)
T10 sequence: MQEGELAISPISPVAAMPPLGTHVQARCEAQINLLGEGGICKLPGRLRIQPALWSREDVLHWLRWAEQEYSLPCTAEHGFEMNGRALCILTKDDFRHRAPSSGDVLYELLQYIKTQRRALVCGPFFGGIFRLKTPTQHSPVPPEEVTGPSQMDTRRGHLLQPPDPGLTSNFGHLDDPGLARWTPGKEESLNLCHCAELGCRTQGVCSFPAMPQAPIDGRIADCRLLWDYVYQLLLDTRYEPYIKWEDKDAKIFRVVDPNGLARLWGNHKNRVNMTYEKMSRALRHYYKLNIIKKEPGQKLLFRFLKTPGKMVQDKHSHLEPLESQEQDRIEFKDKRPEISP
How it was run: as §1

[14] = molecular target: T11, ELF5 (Homo sapiens, UniProt Q9UKW6-2 1-255)
T11 sequence: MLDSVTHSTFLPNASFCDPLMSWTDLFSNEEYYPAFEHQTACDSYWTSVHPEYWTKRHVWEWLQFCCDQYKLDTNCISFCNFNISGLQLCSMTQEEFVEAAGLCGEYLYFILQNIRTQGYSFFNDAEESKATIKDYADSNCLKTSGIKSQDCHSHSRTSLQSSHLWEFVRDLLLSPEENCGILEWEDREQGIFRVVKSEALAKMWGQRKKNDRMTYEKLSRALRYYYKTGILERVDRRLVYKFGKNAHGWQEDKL
How it was run: as §1

[15] = molecular target: T12, ETV3 (Homo sapiens, UniProt P41162-2 1-143)
T12 sequence: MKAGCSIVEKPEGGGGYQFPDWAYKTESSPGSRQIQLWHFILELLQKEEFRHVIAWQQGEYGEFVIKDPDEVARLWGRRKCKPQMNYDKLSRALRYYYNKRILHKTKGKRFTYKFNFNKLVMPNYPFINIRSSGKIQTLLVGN
How it was run: as §1

[16] = molecular target: ETV6 (Homo sapiens, UniProt P41212 1-452)
How it was run: as §1

ETV5, sequence (P41161 whole entry): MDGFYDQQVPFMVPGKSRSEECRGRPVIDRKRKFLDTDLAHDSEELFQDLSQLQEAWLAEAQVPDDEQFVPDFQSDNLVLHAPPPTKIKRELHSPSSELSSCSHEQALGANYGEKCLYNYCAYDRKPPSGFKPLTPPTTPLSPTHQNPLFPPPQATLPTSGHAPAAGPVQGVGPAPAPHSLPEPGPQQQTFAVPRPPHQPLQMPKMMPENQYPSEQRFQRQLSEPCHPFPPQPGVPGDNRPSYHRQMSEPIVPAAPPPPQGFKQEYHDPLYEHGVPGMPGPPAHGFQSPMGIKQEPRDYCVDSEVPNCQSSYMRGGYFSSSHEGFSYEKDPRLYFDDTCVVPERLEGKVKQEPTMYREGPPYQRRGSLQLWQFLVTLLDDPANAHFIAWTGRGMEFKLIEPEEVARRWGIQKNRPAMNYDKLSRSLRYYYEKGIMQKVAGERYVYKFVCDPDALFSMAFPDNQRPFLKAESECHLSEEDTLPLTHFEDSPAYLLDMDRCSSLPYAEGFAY
ELF4, sequence (Q99607 whole entry): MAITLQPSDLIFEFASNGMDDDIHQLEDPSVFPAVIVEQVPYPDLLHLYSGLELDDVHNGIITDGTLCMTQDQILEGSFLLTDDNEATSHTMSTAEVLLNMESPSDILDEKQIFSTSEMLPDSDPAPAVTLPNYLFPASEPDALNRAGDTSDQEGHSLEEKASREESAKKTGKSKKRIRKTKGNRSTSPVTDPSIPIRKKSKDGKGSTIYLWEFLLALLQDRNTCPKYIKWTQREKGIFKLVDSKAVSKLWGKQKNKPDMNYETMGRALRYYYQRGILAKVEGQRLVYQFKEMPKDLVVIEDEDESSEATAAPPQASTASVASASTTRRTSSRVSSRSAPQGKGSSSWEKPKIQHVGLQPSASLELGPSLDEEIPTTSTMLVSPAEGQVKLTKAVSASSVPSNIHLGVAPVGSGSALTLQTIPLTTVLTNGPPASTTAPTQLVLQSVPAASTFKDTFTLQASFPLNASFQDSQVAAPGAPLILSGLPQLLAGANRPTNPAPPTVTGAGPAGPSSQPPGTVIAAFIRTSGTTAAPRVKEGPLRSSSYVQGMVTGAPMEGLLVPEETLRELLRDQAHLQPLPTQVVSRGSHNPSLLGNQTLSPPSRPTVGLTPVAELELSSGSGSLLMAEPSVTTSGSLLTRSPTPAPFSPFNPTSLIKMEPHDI
ETV1, sequence (P50549 whole entry): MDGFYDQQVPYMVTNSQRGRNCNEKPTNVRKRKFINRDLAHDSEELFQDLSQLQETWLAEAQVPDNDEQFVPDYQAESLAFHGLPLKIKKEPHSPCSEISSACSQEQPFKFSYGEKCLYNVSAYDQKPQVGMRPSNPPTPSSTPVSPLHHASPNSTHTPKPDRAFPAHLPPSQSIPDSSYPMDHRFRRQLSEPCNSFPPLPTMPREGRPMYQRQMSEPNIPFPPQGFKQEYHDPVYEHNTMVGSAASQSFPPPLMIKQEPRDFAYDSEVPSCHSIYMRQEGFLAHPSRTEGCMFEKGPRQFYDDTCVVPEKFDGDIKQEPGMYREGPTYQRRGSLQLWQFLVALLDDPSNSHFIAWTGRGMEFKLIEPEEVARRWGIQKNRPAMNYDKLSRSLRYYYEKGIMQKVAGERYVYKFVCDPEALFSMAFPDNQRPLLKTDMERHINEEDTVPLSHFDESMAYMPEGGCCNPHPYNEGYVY
ETV6, sequence (P41212 whole entry): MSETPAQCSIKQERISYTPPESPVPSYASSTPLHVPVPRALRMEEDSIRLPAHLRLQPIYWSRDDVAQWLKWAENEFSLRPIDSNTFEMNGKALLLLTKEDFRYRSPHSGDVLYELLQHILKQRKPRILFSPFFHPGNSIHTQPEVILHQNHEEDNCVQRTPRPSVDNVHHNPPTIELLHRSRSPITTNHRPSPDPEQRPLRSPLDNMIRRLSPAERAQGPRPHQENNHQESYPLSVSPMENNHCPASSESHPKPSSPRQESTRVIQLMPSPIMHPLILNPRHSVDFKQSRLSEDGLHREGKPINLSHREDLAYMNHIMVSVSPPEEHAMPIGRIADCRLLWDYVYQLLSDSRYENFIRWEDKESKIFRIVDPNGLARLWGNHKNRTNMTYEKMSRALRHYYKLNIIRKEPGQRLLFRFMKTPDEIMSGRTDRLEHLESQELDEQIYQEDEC

Row | Sequence | binding signal [1] | binding signal [2] | binding signal [3] | binding signal [4] | binding signal [5] | binding signal [6] | binding signal [7] | binding signal [8] | binding signal [9] | binding signal [10] | binding signal [11] | binding signal [12] | binding signal [13] | binding signal [14] | binding signal [15] | binding signal [16]
1 | GGATGC | 1.29 fold enrichment (6-mer frequency, TF over GST control) | 1.27 fold enrichment (6-mer frequency, TF over GST control) | 1.2 fold enrichment (6-mer frequency, TF over GST control) | 1.09 fold enrichment (6-mer frequency, TF over GST control) | 1.13 fold enrichment (6-mer frequency, TF over GST control) | 1.06 fold enrichment (6-mer frequency, TF over GST control) | 1.13 fold enrichment (6-mer frequency, TF over GST control) | 1.2 fold enrichment (6-mer frequency, TF over GST control) | 1.13 fold enrichment (6-mer frequency, TF over GST control) | 1.19 fold enrichment (6-mer frequency, TF over GST control) | 1.2 fold enrichment (6-mer frequency, TF over GST control) | 1.91 fold enrichment (6-mer frequency, TF over GST control) | 1.22 fold enrichment (6-mer frequency, TF over GST control) | 1.25 fold enrichment (6-mer frequency, TF over GST control) | 1.3 fold enrichment (6-mer frequency, TF over GST control) | 1.15 fold enrichment (6-mer frequency, TF over GST control)
2 | CCACCC | 1.17 fold enrichment (6-mer frequency, TF over GST control) | 1.25 fold enrichment (6-mer frequency, TF over GST control) | 1.21 fold enrichment (6-mer frequency, TF over GST control) | 1.32 fold enrichment (6-mer frequency, TF over GST control) | 1.38 fold enrichment (6-mer frequency, TF over GST control) | 1.3 fold enrichment (6-mer frequency, TF over GST control) | 1.37 fold enrichment (6-mer frequency, TF over GST control) | 1.16 fold enrichment (6-mer frequency, TF over GST control) | 1.24 fold enrichment (6-mer frequency, TF over GST control) | 1.37 fold enrichment (6-mer frequency, TF over GST control) | 1.18 fold enrichment (6-mer frequency, TF over GST control) | 1.22 fold enrichment (6-mer frequency, TF over GST control) | 1.09 fold enrichment (6-mer frequency, TF over GST control) | 1.21 fold enrichment (6-mer frequency, TF over GST control) | 1.28 fold enrichment (6-mer frequency, TF over GST control) | 1.24 fold enrichment (6-mer frequency, TF over GST control)

From article PMC7862700, “An all-to-all approach to the identification of sequence-specific readers for epigenetic DNA modifications on cytosine”
